The record followed here is PubChem BioAssay (EPA / NIEHS).

The source made the active and inactive calls. The calls were made as follows: active = hit-call score of the fitted dose curve at least 0.9, where 1 is the maximum; inactive = score below 0.9.

One may read the AC50 as the midpoint of the concentration-response curve, whichever way the signal moves.

Holding throughout (conditions): primary human HUVEC with PBMC; actives raise or lower the signal
Read-out in assay [1]: Monocyte Chemoattractant Protein-1 (MCP1), CCL2 (gene 6347)
In words: BSK_LPS_MCP1: BioMAP Diversity Plus: LPS Assay for Monocyte Chemoattractant Protein-1 (MCP1) Biomarker Activity (AID 2283081).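 As to AC50: co-culture stimulated with LPS; secreted MCP-1 protein quantified by ELISA in culture supernatant.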 The method, boiled down:
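HUVEC plus PBMC co-culture (human primary cells, LPS system) exposed to test chemical for 24 h; MCP-1 measured by ELISA. Bidirectional curve fitting against DMSO baseline; parallel SRB total-protein staining flags overt cytotoxicity.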

Assay [2] can be described thus: BSK_LPS_PGE2: BioMAP Diversity Plus: LPS Assay for Prostaglandin E2 (PGE2) Biomarker Activity (AID 2283082).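 As to AC50: secreted prostaglandin E2 measured by ELISA in LPS-stimulated co-culture.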 In outline:
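PGE2 release measured by ELISA in an LPS-activated co-culture of human umbilical vein endothelial cells and peripheral blood mononuclear cells, read at 24 h post-dosing. DMSO served as baseline for bidirectional curve fitting.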

Read-out in assay [3]: Macrophage colony-stimulating factor (MCSF), CSF1 (gene 1435)
Put plainly: BSK_LPS_MCSF: BioMAP Diversity Plus: LPS Assay for Macrophage colony-stimulating factor (MCSF) Biomarker Activity (AID 2283083). The method, boiled down:
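Human umbilical vein endothelial cells co-cultured with peripheral blood mononuclear cells were exposed to compound for 24 h. M-CSF levels were measured by ELISA, and bidirectional curve fitting used DMSO as the negative control and baseline.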

Read-out in assay [4]: Tissue Factor, F3 (gene 2152)
In words: BSK_LPS_TissueFactor: BioMAP Diversity Plus: LPS Assay for Tissue Factor Biomarker Activity (AID 2283084). In outline: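 Human umbilical vein endothelial cells co-cultured with peripheral blood mononuclear cells were dosed and stimulated with LPS. Cell-surface CD142 was quantified by ELISA at 24 h. Activity was fitted bidirectionally against DMSO baseline.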

Read-out in assay [5]: Tumor necrosis factor (Homo sapiens) (UniProt P01375)
In words: BSK_LPS_TNFa: BioMAP Diversity Plus: LPS Assay for Tumour Necrosis Factor alpha (TNFa) Biomarker Activity (AID 2283085).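 As to AC50: TNFa protein level quantified by ELISA in the co-culture.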 The method, boiled down: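 TNFa was quantified by ELISA in LPS-activated co-cultures of human endothelial cells and PBMC, 24 h post-dosing. Both increases and decreases versus DMSO were fitted.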

Read-out in assay [6]: Vascular cell adhesion molecule 1 (VCAM1), VCAM1 (gene 7412)
In words: BSK_LPS_VCAM1: BioMAP Diversity Plus: LPS Assay for Vascular cell adhesion molecule 1 (VCAM1) Biomarker Activity (AID 2283086). In outline:
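VCAM-1 quantified by ELISA in an LPS-activated co-culture of human endothelial cells and peripheral blood mononuclear cells, read 24 h post-treatment. Fitted in both directions versus DMSO; parallel SRB staining flags overt cytotoxicity.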

Read-out in the next assay: CD38, CD38 (gene 952)
In words: BSK_SAg_CD38: BioMAP Diversity Plus: SAg Assay for CD38 Biomarker Activity (AID 2283087). In outline: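 CD38 quantified by ELISA (fluorescence) in a superantigen-activated endothelial cell–PBMC co-culture at 24 h post-dose. Activity fitted in both directions relative to DMSO; parallel SRB and Alamar Blue cytotoxicity read-outs.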

Read-out in the next assay: CD40, CD40 (gene 958)
In words: BSK_SAg_CD40: BioMAP Diversity Plus: SAg Assay for CD40 Biomarker Activity (AID 2283088). The method, boiled down: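 Human umbilical vein endothelial cells co-cultured with PBMC; CD40 levels measured by ELISA with fluorescence read-out 24 h after chemical dosing. Gain or loss of signal fitted bidirectionally against DMSO baseline.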

Read-out in the next assay: CD69, CD69 (gene 969)
Put plainly: BSK_SAg_CD69: BioMAP Diversity Plus: SAg Assay for CD69 Biomarker Activity (AID 2283089).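 As to AC50: cell surface CD69 protein quantified by ELISA with fluorescence detection.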 In outline: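 Primary human vascular co-culture (umbilical vein endothelium with peripheral blood mononuclear cells) exposed to test chemical for 24 h. CD69 levels quantified by fluorescence ELISA; DMSO served as negative control for bidirectional fitting.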

Read-out in assay [7]: Monocyte Chemoattractant Protein-1 (MCP1), CCL2 (gene 6347)
In words: BSK_SAg_MCP1: BioMAP Diversity Plus: SAg Assay for Monocyte Chemoattractant Protein-1 (MCP1) Biomarker Activity (AID 2283090). The method, boiled down:
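Values derive from bidirectional fitting of ELISA-measured MCP1 against DMSO controls. Readings were taken 24 h after dosing human vascular endothelial cells co-cultured with peripheral blood mononuclear cells under superantigen stimulation.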

Chain of Tumor necrosis factor (Homo sapiens) (P01375 whole entry, looked up): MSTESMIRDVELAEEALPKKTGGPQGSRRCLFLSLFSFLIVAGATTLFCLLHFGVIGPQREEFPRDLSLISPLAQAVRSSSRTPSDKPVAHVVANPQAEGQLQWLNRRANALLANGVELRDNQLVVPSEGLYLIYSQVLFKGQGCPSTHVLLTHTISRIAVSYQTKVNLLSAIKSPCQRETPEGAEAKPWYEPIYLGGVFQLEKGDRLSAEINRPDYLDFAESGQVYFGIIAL

On to `CCOC(=O)CCC(=O)OCC`, for which the outcome in [1], in [2], in [3], in [4], in assay [5] and in assay [6] was inactive. The outcome is “inactive” with CD38, CD38 (gene 952); “inactive” with CD40, CD40 (gene 958); “inactive” with CD69, CD69 (gene 969); “inactive” in assay [7].
`COC(=O)c1ccc(O)cc1`: the outcome in [1] was “inactive”; in assay [3] it was “inactive”; in [4], “inactive”; in [5], “inactive”; in assay [6] it was “inactive”; with CD38, CD38 (gene 952) it was “inactive”. For the same compound, the outcome in the assay with CD40, CD40 (gene 958) is “inactive”; with CD69, CD69 (gene 969), “inactive”; in [7], “inactive”. The AC50 in assay [2] is 1.34 µM (active).
In the case of `Cc1cccc(Nc2cc(Cl)nc(SCC(=O)O)n2)c1C`, the result in [1], in assay [2], in assay [3], in [4], in assay [5] and in assay [6] was inactive. Moreover, the outcome with CD38, CD38 (gene 952) was “inactive”; in the assay with CD40, CD40 (gene 958) it was “inactive”; with CD69, CD69 (gene 969), “inactive”; in assay [7], “inactive”.
As to `CC(=O)OC/C=C(\C)CCC=C(C)C`, the outcome in assay [1], in [2], in [3], in assay [4], in assay [5] and in [6] was inactive. The outcome with CD38, CD38 (gene 952) is “inactive”; with CD40, CD40 (gene 958) it was “inactive”; in the assay with CD69, CD69 (gene 969), “inactive”; in assay [7], “inactive”.
For the compound `O=c1[nH]cc(F)c(=O)[nH]1`, the outcome in assay [1] was “inactive”; in assay [2], “inactive”; in assay [3], “inactive”; in assay [4], “inactive”; in assay [5] it was “inactive”; in the assay with CD38, CD38 (gene 952) it was “inactive”. Moreover, the outcome in the assay with CD40, CD40 (gene 958) was “inactive”; with CD69, CD69 (gene 969), “inactive”; in assay [7] it was “inactive”. The AC50 in assay [6] was 20.4 µM (active).
`CNCc1cc(F)ccc1Oc1ccc(Cl)c(Cl)c1`: the AC50 was 26.2 µM (active) in assay [1]; 0.461 µM (active) in assay [5]; 28.5 µM (active) in the assay with CD38, CD38 (gene 952); 36.5 µM (active) with CD40, CD40 (gene 958); 26.3 µM (active) in the assay with CD69, CD69 (gene 969); 26.4 µM (active) in [7]. Besides, the result in [2], in assay [3], in assay [4] and in assay [6] was inactive.
Regarding `CCCCCCCCCCCCCO`, the outcome was “inactive” in assay [1]; “inactive” in [2]; “inactive” in assay [3]; “inactive” in assay [4]; “inactive” in [5]; “inactive” with CD69, CD69 (gene 969). The AC50 in assay [6] is 34.7 µM (active); with CD38, CD38 (gene 952) it was 31.1 µM (active); with CD40, CD40 (gene 958), 29.8 µM (active); in assay [7], 31.5 µM (active).
In the case of `O=[N+]([O-])C(CO)(CO)CO`, the result in [1], in [2], in assay [3], in assay [4], in assay [5] and in [6] was inactive. Besides, the outcome was “inactive” with CD38, CD38 (gene 952); “inactive” with CD40, CD40 (gene 958); “inactive” with CD69, CD69 (gene 969); “inactive” in assay [7].
As for `CC(C)(C)c1cc(O)c(C(C)(C)C)cc1O`, the outcome was “inactive” in assay [1]; “inactive” in assay [3]; “inactive” in assay [4]; “inactive” with CD38, CD38 (gene 952). The AC50 is 9.44 µM (active) in assay [2]; 1.43 µM (active) in assay [5]; 8.05 µM (active) in assay [6]; 11.7 µM (active) with CD40, CD40 (gene 958); 5.55 µM (active) with CD69, CD69 (gene 969); 5.94 µM (active) in [7].
As to `Cc1nc(C)nc(N2C[C@@H](C)N(c3ccnc([C@@H](C)O)n3)[C@@H](C)C2)n1`, the result in assay [1], in assay [2], in [3], in [4], in assay [5] and in assay [6] was inactive. The outcome with CD38, CD38 (gene 952) is “inactive”; in the assay with CD40, CD40 (gene 958), “inactive”; with CD69, CD69 (gene 969) it was “inactive”; in [7], “inactive”.
Regarding `CCCCc1ccc2c(n1)[C@@H](c1ccc(OC)cc1C[C@H](C)C(=O)O)[C@H](C(=O)O)[C@H]2c1ccc2c(c1)OCO2`, the outcome in [1], in assay [2], in [3], in [4], in [5] and in [6] was inactive. Moreover, the outcome in the assay with CD38, CD38 (gene 952) was “inactive”; with CD40, CD40 (gene 958) it was “inactive”; in the assay with CD69, CD69 (gene 969), “inactive”; in assay [7], “inactive”.
As for `CCCCCCCC=O`, the outcome in [1], in assay [2], in assay [3], in assay [4], in assay [5] and in [6] was inactive. The outcome is “inactive” with CD38, CD38 (gene 952); “inactive” with CD40, CD40 (gene 958); “inactive” in the assay with CD69, CD69 (gene 969); “inactive” in assay [7].
For `C1CCC(SSC2CCCCC2)CC1`, the AC50 in [1] is 20 µM (active); in assay [5], 32.5 µM (active); in [6] it was 20 µM (active); with CD38, CD38 (gene 952) it was 20 µM (active); with CD40, CD40 (gene 958) it was 27 µM (active); with CD69, CD69 (gene 969) it was 20 µM (active). The result in assay [2], in [3], in [4] and in [7] was inactive.
`CCOc1ccc2c(c1)C(C)=CC(C)(C)N2`: the outcome in assay [1] is “inactive”; in assay [3], “inactive”; in [4], “inactive”; in [6], “inactive”; with CD38, CD38 (gene 952), “inactive”; in the assay with CD40, CD40 (gene 958), “inactive”. Also, the outcome in assay [7] was inactive. Further, the AC50 in assay [2] is 4.6 µM (active); in [5], 3.97 µM (active).
Consider `CCCCCCOCCO`, for which the outcome in assay [1], in assay [2], in assay [3], in assay [4], in [5] and in assay [6] was inactive. In addition, the outcome was “inactive” with CD38, CD38 (gene 952); “inactive” with CD40, CD40 (gene 958); “inactive” in assay [7].
Consider `CC1(C)CC(N=C=O)CC(C)(CN=C=O)C1` (centres undefined), for which the result in [1], in [2], in assay [3], in assay [4], in assay [5] and in [6] was inactive. Also, the outcome with CD38, CD38 (gene 952) is “inactive”; in the assay with CD40, CD40 (gene 958) it was “inactive”; with CD69, CD69 (gene 969) it was “inactive”; in [7], “inactive”.
Regarding `NC(=O)Cn1c(=O)cc(CCN2CCN(c3nccc4sccc34)CC2)c2ccc(F)cc21`, the result in [1], in assay [2], in [3], in assay [4], in [5] and in assay [6] was inactive. Also, the outcome in the assay with CD38, CD38 (gene 952) was “inactive”; with CD40, CD40 (gene 958), “inactive”; in assay [7], “inactive”.
Take `Clc1cc(Cl)c(Cl)cc1Cl`: the result in assay [1], in [2], in [3], in assay [4], in assay [5] and in assay [6] was inactive. The outcome in the assay with CD38, CD38 (gene 952) was “inactive”; in the assay with CD40, CD40 (gene 958) it was “inactive”; with CD69, CD69 (gene 969), “inactive”; in [7], “inactive”.
In the case of `COc1ccc(C)cc1N`, the result in assay [1], in [2], in assay [3], in assay [4], in [5] and in assay [6] was inactive. Further, the outcome was “inactive” with CD38, CD38 (gene 952); “inactive” with CD40, CD40 (gene 958); “inactive” in assay [7].
In the case of `CN[C@H]1CC[C@@H](c2ccc(Cl)c(Cl)c2)c2ccc(S(N)(=O)=O)cc21`, the AC50 in assay [1] is 18.7 µM (active); in assay [3], 30.1 µM (active); in [4], 32.2 µM (active); in [5], 23.3 µM (active); in [6] it was 20 µM (active); with CD38, CD38 (gene 952) it was 27.7 µM (active). The AC50 with CD40, CD40 (gene 958) was 29.3 µM (active); in [7] it was 25.2 µM (active). Also, the result in assay [2] was inactive.
`Nc1ccccc1N`: the outcome in assay [1] is “inactive”; in [4], “inactive”; in assay [5], “inactive”; with CD38, CD38 (gene 952), “inactive”; with CD40, CD40 (gene 958), “inactive”; in [7], “inactive”. Moreover, the AC50 in assay [2] was 10.9 µM (active); in assay [3] it was 3.97 µM (active); in assay [6], 11.2 µM (active).
